# Among all 2,300 compounds or so, about 1,500 (65%) were called active. The set was probably picked from earlier hits. The list shows a part of the results. Results with a measured potency or affinity are listed apart. Values without a mark were called inactive. The rule behind the calls is not given here.
# Assay: replicating M. tuberculosis growth inhibition, dose response, non-replicating M. tuberculosis project, H37Rv (AID 492952);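 note: Mycobacterium tuberculosis grown in culture; growth inhibition read after a week of incubation; 0% = bacteria alone untreated and 100% = bacteria with high antibiotic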
# Conditions: series mostly up to 50 µM; inhibition: at the top concentration
row,SMILES,inhibition
1,CC(Cc1ccccc1Sc1ccccc1)N(C)C (stereo unspecified),5.59%
2,CN1CCN(/N=C/c2ccc(-c3ccc([N+](=O)[O-])cc3Cl)o2)CC1,1.44%
3,Cc1ccc(-c2ccc(/C=N/NC(=O)CN3CCCC3)o2)cc1Cl,8.7%
4,COc1ccc(Cl)cc1N=Cc1c(O)c2ccccc2oc1=O,2.85%
5,COc1ccccc1-n1c(=O)oc2ccc(Cl)cc2c1=O,0.52%
6,O=C(N/N=C\c1ccccc1OCc1ccccc1)c1ccco1,2.01%
7,O=C(N[C@@H]1C[C@H]2CC[C@@H]1C2)c1ccco1,-3.89%
8,Cc1ccc(C(=O)NCCOc2cccc(C)c2)cc1,10.5%
9,CCCCNC(=O)N1CCc2ccccc2C1,2.06%
10,O=C1CC(N2CCN(Cc3ccccc3)CC2)C(=O)N1CCc1ccccc1 (stereo unspecified),-2.14%
11,CCN1CCN(C(=O)CN(Cc2ccccc2)S(C)(=O)=O)CC1,3.47%
12,O=C(NCc1ccccc1CN1CCCC1)c1cc2ccccc2o1,-1.3%
13,O=C(CCS(=O)(=O)Cc1ccccc1)Nc1ncc([N+](=O)[O-])s1,6.12%
14,O=C(N/N=C/c1c(O)ccc2ccccc12)c1ccc(Br)o1,-8.28%
15,CCCCN(C)C(=O)c1cc2cc3ccc(OC)cc3nc2s1,13.3%
16,O=C(CNC(=O)c1ccccc1F)OCc1csc(-c2ccccc2)n1,0.12%
17,O=C(NCC1CCCCC1)c1ccco1,-0.2%
18,CCCOC(=O)c1ccc(OC(=O)c2ccco2)cc1,12%
19,C/C(=N/NC(=O)c1cccc(C)c1)c1c(O)cc(C)oc1=O,17.8%
20,COc1cccc(NC(=O)c2ccc(-c3ccc([N+](=O)[O-])cc3)o2)c1,24.3%
21,O=C(Nc1ncc([N+](=O)[O-])s1)c1cccs1,6.4%

row,SMILES,inhibition
1,O=C1/C(=C\c2ccco2)SC(=S)N1c1ccc(O)cc1,8.77%
2,O=C(NNC1=C(C(=O)C(F)(F)F)CCC1)c1ccccc1Cl,5.77%
3,Cc1c(Cl)cccc1NC(=O)C1COc2ccccc2O1 (stereo unspecified),6.98%
4,Cc1ccccc1C(=O)NNc1ccc([N+](=O)[O-])cc1,-3.91%
5,O=C(c1cccc2cccc(O)c12)N1CCCCC1,7.84%
6,O=C(COc1ccc2ccccc2c1)N1CCCC1,-4.79%
7,Cc1ccc(C(=O)N/N=C/c2cccc3ccccc23)cn1,-2.22%
8,CCN(CC)CCSc1nnc2c3cc(C)ccc3n(Cc3ccccc3)c2n1,27%
9,Cc1ccc(NC(=O)C2CC2c2ccccc2)cc1 (stereo unspecified),-6.03%
10,N#Cc1ccc(CSc2nnc(-c3cccnc3)o2)cc1,2.49%
11,O=C(CCSc1nnc(-c2ccncc2)o1)Nc1cccc(Cl)c1,22.7%
12,Cc1nnc(SCCC(=O)Nc2ccc(Cl)cc2)o1,0%
13,CCOC(=O)CN1NC2(CCC(C)CC2)NC1=S (stereo unspecified),1.45%
14,O=[N+]([O-])c1ccc2nc(SCc3cn4cc(Cl)ccc4n3)[nH]c2c1,-1.37%
15,O=c1c2cc(Cl)ccc2nc(-c2ccccc2Cl)n1O,2.14%
16,O=c1c2c([N+](=O)[O-])cc([N+](=O)[O-])cc2sn1-c1ccc(Br)cc1,-3.61%
17,Cc1nc2ccc(Cl)cc2nc(C)/c1=N\O,18.5%
18,O=C(NNc1nc2ccccc2s1)c1ccc(F)cc1,10.5%
19,CC(C)CCC1=NN(C(=O)c2ccco2)C(O)(C(F)(F)F)C1 (stereo unspecified),-0.92%
20,CCOC(=O)C1(CC2CCCCO2)CCN(Cc2nccn2-c2ccc(OC)cc2)CC1 (stereo unspecified),3.85%
21,CCCCNS(=O)(=O)c1ccc(OCC(=O)OC)cc1,0.69%

row,SMILES,inhibition
1,NNC(=O)COc1cccc(Oc2ccccc2)c1,11.4%
2,C=CCOC(=O)c1ccc(-n2cnc(C)n2)nc1,18.1%
3,COC(=O)c1ccc(OCC(=O)c2cccc(OC)c2)cc1,1.08%
4,CCn1cc(/C=N\NC(=O)c2ccc(F)cc2)cn1,-0.27%
5,O=C(c1cc(F)ccc1F)C1CCCN(Cc2ccc3nonc3c2)C1 (stereo unspecified),6.97%
6,Cc1ccc(NC(=S)C2=C(O)c3sccc3N(C)S2(=O)=O)cc1,1.4%
7,COc1ccc(CC(=O)Nc2nccs2)cc1OC,-15.2%
8,O=C(Nc1sc2c(c1C(=O)O)CCCCC2)c1ccccc1F,1.46%
9,N#Cc1ccsc1NC(=O)c1ccc(Cl)c([N+](=O)[O-])c1,-1.52%
10,O=C1NC(=O)N(Cc2ccco2)C(=O)/C1=C\c1cccn1CCOc1ccc(Cl)cc1,-2.12%
11,CCCCCOc1ccc(CSC2=NCCN2)cc1[N+](=O)[O-],3.34%
12,Cc1cc(Br)ccc1OCCCCN1CCC(C)CC1,13.3%
13,C=CCN(CC=C)CC(=O)Nc1ccc(S(N)(=O)=O)cc1,-1.05%
14,NC(=O)CN1CCN(C2CC(=O)N(CCc3ccccc3)C2=O)CC1 (stereo unspecified),-0.23%
15,COC(=O)c1cccc(COC(=O)c2cc3ccccc3oc2=O)c1,5.68%
16,O=C(COC(=O)C1CC2C=CC1C2)Nc1ccccc1 (stereo unspecified),-4.32%
17,O=c1oc2ccccc2c2c1nnn2CCO,4.47%
18,CCC(C)n1c(=S)[nH]c2ccccc2c1=O (stereo unspecified),10.9%
19,CCOC(=O)c1sc(NC(=O)CCN2CC(C)OC(C)C2)c(C(=O)OCC)c1C (stereo unspecified),-3.06%

# — PubChem BioAssay AID492952 (Southern Research Specialized Biocontainment Screening …, 2010)
